Screens (PubChem BioAssay)
HPGD inh: HPGD (human) dehydrogenase inhibition; purified HPGD, NADH fluorescence kinetic, PGE2 substrate; Potency, µM, inactives show at the top dose activity change, negative = inhibition, actives largely listed as inhibitors; 150,000 compounds, 4.3% hits; AID 894; active = well fitted inhibition curve with a large enough effect, not every such curve was filed as active; inconclusive = small, poorly fitted or top-dose-only effect, or another doubt; inactive = no such curve, though single readings can be large or run the other way; note: potency is the fitted concentration of half-maximal effect
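20 nM HPGD preincubated 15 min at room temperature with compound in 50 mM Tris-HCl pH 8, 0.01% Tween 20. Started with 1 mM NAD+ and 30 uM prostaglandin E2; NADH fluorescence (360/450 nm) read 5 times over 30-s intervals, last minus first.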
PNC assembly inh: inhibitors of perinucleolar compartment assembly. PC3M PTB-GFP, PNC prevalence imaging, 16 h; active compounds read low. activity change (PNC), negative = inhibition, % at 10 µM. 140,000 compounds, 3.1% hits. AID 2417;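 active = readout at or below -70, meaning at least 70% loss of cells showing the perinucleolar compartment, a nuclear body marking cancer cells; inconclusive = readout between -30 and a set limit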;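 note: plate controls were DMSO wells for no effect and camptothecin positive control wells for full effect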
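Compounds are pinned in duplicate onto adhered PC3M cells stably expressing GFP-tagged PTB and incubated 16 h at 37 C. Cells are then fixed, nuclei stained with Hoechst, and PNC-positive cells counted.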
ALDH1A1 inh: blocks purified human ALDH1A1 activity. P00352. 220,000 compounds, 7.3% hits. Potency, µM (titrated, usually from 75.3 µM), inactives show top-dose activity, negative = inhibition, usual class: inhibitors. Purified ALDH1A1, NADH fluorescence, propionaldehyde substrate; active = well fitted inhibition curve with a large enough effect, not every such curve was filed as active; inconclusive = small, poorly fitted or top-dose-only effect, or another doubt; inactive = no such curve, though single readings can be large or run the other way;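 note: potency is the fitted concentration of half-maximal effect; plate controls were no enzyme wells and a reference inhibitor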
12-hLO inh: 12-hLO (ALOX12) enzyme inhibition; purified 12-hLO, xylenol orange hydroperoxide absorbance; Potency, µM (series often up to 57.1 µM), inactives show at the top dose activity change, negative = inhibition, actives largely listed as inhibitors; AID 1452; 150,000 compounds, 0.12% hits; P18054; note: potency is the fitted concentration of half-maximal effect; nearly all actives have a fitted effect of over 55% in size
Target sequence (P18054 whole entry, looked up): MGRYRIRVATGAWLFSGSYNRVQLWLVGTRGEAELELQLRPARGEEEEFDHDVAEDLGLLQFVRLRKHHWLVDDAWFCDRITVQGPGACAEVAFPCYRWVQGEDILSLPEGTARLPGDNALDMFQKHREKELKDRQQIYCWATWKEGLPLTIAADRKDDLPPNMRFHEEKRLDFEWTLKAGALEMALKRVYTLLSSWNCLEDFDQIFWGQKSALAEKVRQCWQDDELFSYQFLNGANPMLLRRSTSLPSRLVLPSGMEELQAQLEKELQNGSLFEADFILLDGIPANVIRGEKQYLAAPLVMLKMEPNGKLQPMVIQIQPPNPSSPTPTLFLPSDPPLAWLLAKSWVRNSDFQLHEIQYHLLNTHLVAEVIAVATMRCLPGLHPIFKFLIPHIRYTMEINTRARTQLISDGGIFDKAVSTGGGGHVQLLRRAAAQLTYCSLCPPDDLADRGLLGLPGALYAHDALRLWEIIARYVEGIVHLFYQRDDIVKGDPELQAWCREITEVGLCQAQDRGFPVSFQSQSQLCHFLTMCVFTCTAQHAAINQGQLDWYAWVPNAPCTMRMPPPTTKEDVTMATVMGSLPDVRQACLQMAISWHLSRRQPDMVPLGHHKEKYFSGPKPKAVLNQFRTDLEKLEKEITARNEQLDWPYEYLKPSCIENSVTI
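Purified human 12hLO (150 nM), preincubated 15 min with compound, then 40 uM arachidonic acid for 30 min, room temperature, Hepes pH 7.0 with 0.01% Triton X-100. Hydroperoxide detected by ferrous iron/xylenol orange; 573/405 nm absorbance ratio gives reaction progress.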
GLA spleen mod: inhibits or activates alpha-galactosidase in human spleen homogenate; P06280; human spleen homogenate, 4MU-alpha-Gal fluorescence, 40 min; Potency, µM (top dose mostly 80 µM), for the others: at the top dose activity change, negative = inhibition, most hits filed as inhibitors; 240,000 compounds, 0.008% hits;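 note: potency is the fitted concentration of half-maximal effect; 0% = enzyme with vehicle and -100% = no enzyme basal signal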
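Inhibition or activation of alpha-galactosidase in human spleen homogenate is scored by 4-MU fluorescence after 40 min at 37C, pH 5.0, with 1 mM substrate. AC50s come from concentration-response fitted to the Hill equation.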
GLA inh pH 4.5: alpha-galactosidase A (human) inhibition, pH 4.5 | purified enzyme, 4-MU-alpha-Gal fluorescence, pH 4.5 | activity change, negative = inhibition, % at 105 µM | 230,000 tested, under 10 active;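 note: 0% = full activity with enzyme and -100% = basal without enzyme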
The depositor's hits bear a star; u = inconclusive; x = no result shown; [ ] = dose if it differs, or a comment. This is a sample that favours compounds with a hit; in the whole collection about 10% have one here. Unless noted, calls come from the whole dose curve; as a rule, active = well fitted curve in the direction sought with a large enough effect; inconclusive = small, poorly fitted or top-dose-only effect, or another doubt; inactive = no such curve, though single readings can be large; an effect the other way counts as inactive or inconclusive. Unless noted, % is set by controls: 0 for no effect and ±100 for the full control effect.

SMILES	HPGD inh	PNC assembly inh	ALDH1A1 inh	12-hLO inh	GLA spleen mod	GLA inh pH 4.5
CC[N+](=O)[O-]	-5%	x	5%	0%	-12%	x
COC(=O)C1C2c3ccccc3OC1(C)N=c1s/c(=C/c3cnn(C)c3)c(=O)n12 (configuration not stated)	-23%	77	2%	0%	3%	-6
CN(C)CC1CSCCC1(O)c1cccc(Cl)c1 (configuration not stated)	0%	u	0%	-5%	2%	1
Cc1c([C@@H](C)C2NC[C@H](C)C[C@@H]2O)ccc2c1C[C@@H]1[C@H]2CC=C2C[C@@H](O)CC[C@@]21C (some centres not stated)	-11%	x	-2%[13.5 µM]	x	x	x
CN1C(=O)C(=Cc2ccc(Sc3ccccc3)o2)C(=O)N(C)C1=O	x	x	u	x	-2%	3
N#CCCC#N	-10%	x	28µM*	-4%	-3%	x
CC[C@@H](CO)NC(=O)[C@@H]1C=C2c3cccc4c3c(cn4C)C[C@H]2N(C)C1	u	u	3.2µM*	-3%	u	20
Cc1cc(OC(=O)c2cccs2)c2c3c(c(=O)oc2c1)CCCC3	-6%	22	13µM*	2%	6%	6
C[C@@H]1O[C@@H](O[C@H]2C[C@@H](O)[C@]3(CO)[C@@H]4[C@@H](O)C[C@]5(C)[C@H](C6=CC(=O)OC6)CC[C@@]5(O)[C@H]4CC[C@@]3(O)C2)[C@H](O)[C@H](O)[C@@H]1O	x	x	x	-3%	x	x
O=C1NC(=O)N(Cc2ccccc2)C(=O)/C1=C\C=C\c1ccco1	x	x	3.2µM*	x	-7%	-2
OCCBr	-3%	x	5%	-3%	3%	x
CNC1C2CN3CCC(O2)C13 (configuration not stated)	-1%	x	-3%	-3%	5%	9
O=C1NC(=O)N(Cc2ccccc2)C(=O)/C1=C/N1CCCc2ccccc21	-24%	48	8.9µM*	-6%	1%	3
C=CCSc1nnc(NC(=O)c2ccc(Cl)nc2)s1	28µM*	-24	u	-1%	4%	-5
Nc1ccc(Cl)cc1N	-18%	x	8.9µM*	-3%	15%	x
COc1cccc(CNC(=O)CSc2ccc(-c3ccco3)nn2)c1	x	x	13µM*	x	-3%	1
Cc1cc(C=C2C(=O)N(C)C(=O)N(C)C2=O)c(C)n1-c1ccccc1	x	x	u	x	14%	-3
CC(Cc1ccccc1Sc1ccccc1)N(C)C (configuration not stated)	0%	u	-2%	1%	-4%	0
CC(=O)O/C(=C1/C[C@H]2[C@@H]3CC=C4C[C@@H](OC(C)=O)CC[C@]4(C)[C@@H]3CC[C@]2(C)C1=O)C(F)(F)F	-7%	x	u	-10%[11.4 µM]	x	x
Cc1ccc(-n2c(O)c(/C=N/Nc3ccccc3)c(=O)[nH]c2=O)cc1C	x	x	1%	x	-5%	-4
CC[C@@H](CO)NC(=O)[C@@H]1C=C2c3cccc4[nH]cc(c34)C[C@H]2N(C)C1	x	x	3.5µM*	x	10%	x
CC(=O)O[C@]1(c2ccccc2)CCN(C)[C@H]2CCCC[C@@H]21	-6%	29	0%	2%	8%	1
N#C/C(=C\c1ccc(O)c(O)c1)C(=O)NCCCNC(=O)/C(C#N)=C/c1ccc(O)c(O)c1	16µM*	x	u	u	-7%	-25
O=[N+]([O-])/C=C/c1c(OCc2ccccc2)ccc2ccccc12	16µM*	25	-8%	-3%	-7%	-4
O=C(C1CC(=O)N(C2CCCCCCC2)C1)N1CCC2(CC1)OCCO2 (configuration not stated)	-6%	u	25µM*	-4%	-9%	7
SMILES	HPGD inh	PNC assembly inh	ALDH1A1 inh	12-hLO inh	GLA spleen mod	GLA inh pH 4.5
Cc1ccc(N2C(=O)NC(=O)/C(=C\c3ccoc3)C2=O)cc1	x	x	u	x	-1%	5
Nc1nc(/C(=C/CC(=O)O)C(=O)NC2C(=O)N3C(C(=O)O)=CCSC23)cs1 (configuration not stated)	-21%	x	u	-5%	-17%	2
Cc1cccc(-n2c(O)c(/C=N/Nc3nc4c(c(=O)n(C)c(=O)n4C)n3C)c(=O)[nH]c2=S)c1	-28%	-28	10µM*	-10%	-6%	0
CN(C(=O)Cc1ccc(Cl)c(Cl)c1)[C@H](CN1CCCC1)c1cccc(N=C=S)c1	-9%	x	u	-15%	-4%	-6
S=C1Nc2ccccc2Sc2ccccc21	x	x	10µM*	x	-2%	0
Cc1cc(C=C2C(=O)N(C)C(=S)N(C)C2=O)c(C)n1C1CCCCC1	-10%	u	u	-11%	5%	-2
CCCCOC(=O)CCN1C(=O)/C(=C2\SC(=S)N(CCC(=O)OCCCC)C2=O)SC1=S	-10%	u	14µM*	-1%	3%	3
ClC(Br)Br	-4%	x	9%	-2%	-6%	x
Cc1cc(/C=C2\C(=O)NC(=O)N(Cc3ccccc3Cl)C2=O)c(C)n1-c1ccc(C(=O)O)cc1	x	x	u	x	1%	2
O=[As](O)(O)c1ccc(NCc2ccccc2)cc1	0%	x	u	-2%[11.4 µM]	x	x
COc1cc2[nH]c(=S)n(-c3ccccc3)c(=O)c2cc1OC	x	x	1.6µM*	x	7%	-17
O=C(N1CCOCC1)C1(c2ccccc2)CCNCC1	1%	x	12%[13.5 µM]	2%[11.4 µM]	x	x
CCOC(=O)C1CCN(/C=C2/C(=O)NC(=O)N(Cc3ccco3)C2=O)CC1	-14%	u	3.5µM*	3%	-1%	7
Cc1cc(/C=C2\C(=O)NC(=O)N(Cc3ccco3)C2=O)c(C)n1-c1ccc(C(=O)O)cc1	x	x	x	x	2%	-4
COC(=O)c1c(N)n(Cc2ccc(OC)cc2)c2nc3ccccc3nc12	u	-82*	u	-10%	u	u
O=C(CNC(=O)c1ccc(Br)cc1)NCC(=O)OCC(=O)c1ccc([N+](=O)[O-])cc1	-8%	9	1µM*	-1%	1%	-14
O=C(CNC(=O)c1ccc(Cl)cc1)OCC(=O)c1ccc2c(c1)OCCO2	-3%	-12	u	-7%	2%	3
COc1cc(CNC(=O)CCCC/C=C\C(C)C)ccc1O	-8%	x	3.5µM*	3%	0%	-3
CCC1CN(C)CCC1(OC(C)=O)c1ccccc1 (configuration not stated)	2%	-1	-14%	8%	-2%	-1
O=[N+]([O-])c1ccccc1-c1ccccc1	-11%	x	u	-4%	-9%	x
